Inhibition data for 33 molecules are collected here from PubChem BioAssay AID1259311 (ICCB-Longwood Screening Facility, Harvard Medical School, 2017).

“And” between values parts separate entries of the source, which are not always exact repeats. Equal values may be shown once. Hit rate of the full screen: of about 330,000 compounds, about 1,100 (0.33%) were called active. The full list was thinned out, with actives kept by preference. Values without a mark were called inactive. No stated cut-off is given here; in the data, active means inhibition above about 85%; inactive means the rest.

The test in a line: growth inhibition of S. aureus RN4220, primary screen, OD600 (AID 1259311).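 Further: plate controls were untreated cells for no effect and reference antibiotic for full effect.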 The following applies: OD600, 16 h, active compounds read high.
`Cc1cccc(OCC(=O)NC2CC(C)(C)NC(C)(C)C2)c1`: the inhibition (usually the drop in the measured response relative to a control, in per cent) was -1.7%.

As to `CC(C)(C=NO)N(O)C=C1C=CC(=O)C=C1`, the inhibition is 1.68%.

`O=C(Nc1ccccc1)Oc1cccc2cccnc12`: the inhibition was 94.9% (active).

With `COc1cc(NS(=O)(=O)c2ccc(NC(=O)c3ccc([N+](=O)[O-])cc3)cc2)ncn1`, the inhibition was 2.54%.

`CC(=O)NN=C(C)CC(=O)Nc1ccc2c(c1)OCCO2`: the inhibition is 1.21%.

Consider `O=C(COC(=O)c1ccc(F)cc1)NCC1COc2ccccc2O1` (stereo not drawn), for which the inhibition was -4.66%.

Consider `CC(Oc1ccc2ccccc2c1)C(=O)NNC(=S)NC(=O)c1ccco1` (stereo not drawn), for which the inhibition is 92.3% (active).

On to `CON=Cc1ccc(Sc2ccc(C)cc2)c([N+](=O)[O-])c1`, for which the inhibition is -19%.

On to `CCOC(=O)NN=C(C)/C=C/c1ccco1`, for which the inhibition was -0.0294%.

Turning to `Cc1c(CCO)sc[n+]1CC(=O)OC12CC3CC(CC(C3)C1)C2`, the inhibition was 4.95%.

`COC(=O)Cc1ccc(OCC(=O)NC2CCCC2)cc1`: the inhibition was 2.26%.

Turning to `Cc1cc(C(=O)NN=Cc2ccncc2)c(C)o1`, the inhibition was -0.256%.

In the case of `CCCCCn1c(=O)c(C(=O)NCc2ccccc2)c(O)c2ccccc21`, the inhibition is -1.56%.

On to `O=C(Cc1ncc(C(F)(F)F)cc1Cl)Nc1cccc(Br)c1`, for which the inhibition was -2.16%.

Turning to `N#CC1=C(SCc2ccc(C#N)cc2)N=C(N)C(c2nc(-c3ccccc3)cs2)C12CCCCC2` (stereo not drawn), the inhibition was 98.3% (active).

As for `Cc1cccc(OCC(=O)NN=Cc2ccc(N(C)C)cc2)c1`, the inhibition was 6.39%.

`O=C(CC(O)(C(F)(F)F)C(F)(F)F)Nc1ccc(Cl)c(Cl)c1`: the inhibition was 100% (active).

Turning to `O=S(=O)(NN=Cc1cccc(F)c1)c1ccccc1`, the inhibition was 29.9%.

For the molecule `CC(=NNC(=O)CNc1ccccc1)c1ccccc1`, the inhibition was 0.316%.

With `Cc1c(CCOC(=O)CC23CC4CC(CC(C)(C4)C2)C3)sc[n+]1Cc1ccc([N+](=O)[O-])cc1`, the inhibition was 100% (active) and 99.7% (active).

Consider `NC(=O)N1CCCC1C(=O)Nc1ccc(Cl)c(Cl)c1` (stereo not drawn), for which the inhibition was 0.288%.

On to `COc1ccc(-c2nnc(NC(=O)CS(=O)(=O)c3ccc(Cl)cc3)o2)c(OC)c1`, for which the inhibition was 3.79%.

Consider `COc1ccc(CCNC(=O)C(Sc2ccccn2)c2ccccc2)cc1OC` (stereo not drawn), for which the inhibition is 4.13%.

Consider `O=C(NN=Cc1c[nH]c2ccccc12)c1ccc(O)c(O)c1`, for which the inhibition was -0.918%.

With `O=C1C2N=NN(CC(=O)N3N=C(c4cccc5ccccc45)CC3c3ccccc3)C2C(=O)N1c1ccccc1` (stereo not drawn), the inhibition is 7.1%.

For the molecule `O=C(O)CCC(=NNc1ncc(C(F)(F)F)cc1Cl)C(=O)O`, the inhibition was 4.71%.

With `COc1ccc(CS(=O)/C(Cl)=C(/Cl)C(=O)Nc2ccc(OC)nc2)cc1` (stereo not drawn), the inhibition was 1.8%.

Take `CC(C)(C)OC(=O)C1=C(CO)CS[C@@H]2[C@H](NC(=O)Cc3ccccc3)C(=O)N12`: the inhibition is 99.2% (active).

Take `Cc1cc(NC(=O)COc2ccc([N+](=O)[O-])cc2)no1`: the inhibition was -0.977%.

As to `Clc1ccc(NN=Cc2cccs2)nn1`, the inhibition was 4.84%.

On to `COc1ccc(NC(=O)ON=Cc2ccc(Br)cc2)cc1`, for which the inhibition is 5.53%.

For the molecule `CC1(C)SC2C(NC(=O)COc3ccccc3)C(=O)N2C1C(=O)O` (stereo not drawn), the inhibition is 99.8% (active).

For `C/C(C=Nn1c(-c2cccnc2)n[nH]c1=S)=C\c1ccco1`, the inhibition is 12.6%.
